# Gal4-VP16 FLuc: Gal4-VP16 reporter inhibition counter-screen. Drosophila S2 Gal4-VP16 UAS-luciferase, luminescence, 20 h. Potency, µM (highest dose often 53.6 µM), for the others: top-dose activity, negative = inhibition, usual class: inhibitors. actives 3.5% (n = 310,000). AID 2546;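 also: Gal4-VP16 expression switched on by copper sulfate through the metallothionein promoter; potency is read from the fitted curve at half-maximal effect; nearly all actives have a fitted effect of over 50% in size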
# FBPA coupling cs: counter-screen for Giardia aldolase inhibitors: coupling enzyme system; coupling enzyme system counterscreen, AmpLite Red fluorescence; activity change, negative = inhibition, % at 58.2 µM, hits read low; actives 0.67% (n = 290,000); in the data active = activity change below about -30%
#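 Fluorescence at 525 nm excitation and 598 nm emission measured inhibition of the coupled detection system without aldolase. Compounds (at 57.5 uM final) were preincubated 10 min at room temperature with coupling enzyme reagent before a 20 min substrate/AmpLite Red step.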
# GALK inhibitor: inhibitors of human galactokinase; Potency, µM (titrated, usually from 57.5 µM), for the others: top-dose activity change, negative = inhibition, hits mostly inhibitors; P51570; Purified GALK, Kinase-Glo residual ATP luminescence; actives 0.007% (n = 270,000); also: potency is read from the fitted curve at half-maximal effect
#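 5 nM enzyme, 35 uM ATP, 100 uM galactose, 20 mM HEPES pH8.0, 5 mM MgCl2; 1 h RT; residual ATP by Kinase-Glo Plus luminescence, qHTS format.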
# TrxR1 inh: blocks rat thioredoxin reductase 1; actives 1% (n = 390,000); recombinant rTrxR1, NADPH fluorescence consumption, selenite substrate; Potency, µM (titrated, usually from 114 µM), inactives show at the top dose activity change, negative = inhibition, most hits filed as inhibitors; AID 588453; also: potency is read from the fitted curve at half-maximal effect; nearly all actives have a fitted effect of over 65% in size
# Target sequence (O89049 whole entry, looked up): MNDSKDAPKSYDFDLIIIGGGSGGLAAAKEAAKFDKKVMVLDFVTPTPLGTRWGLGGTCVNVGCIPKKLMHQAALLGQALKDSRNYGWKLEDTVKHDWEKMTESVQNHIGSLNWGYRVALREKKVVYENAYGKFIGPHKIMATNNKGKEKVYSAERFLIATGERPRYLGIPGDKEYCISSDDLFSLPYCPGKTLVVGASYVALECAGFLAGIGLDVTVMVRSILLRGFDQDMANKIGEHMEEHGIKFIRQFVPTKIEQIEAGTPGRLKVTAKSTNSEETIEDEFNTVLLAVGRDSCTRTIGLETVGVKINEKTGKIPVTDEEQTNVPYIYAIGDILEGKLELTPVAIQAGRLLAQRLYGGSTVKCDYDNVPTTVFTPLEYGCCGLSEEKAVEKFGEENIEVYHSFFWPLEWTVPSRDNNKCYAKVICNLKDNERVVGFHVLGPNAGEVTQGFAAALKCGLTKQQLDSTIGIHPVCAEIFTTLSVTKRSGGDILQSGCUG
#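 Rat TrxR1 (90 nM in the dispensed reagent) was pre-reduced with 400 uM NADPH for 5 min at room temperature, then incubated with compound for 15 min. After 400 uM selenite was added, NADPH fluorescence (Ex 340/Em 450 nm) was followed for 8 min.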
# TrxR1 substrate: substrates of rat thioredoxin reductase 1. O89049. purified TrxR1 substrate turnover, NADPH consumption readout. Potency, µM (series often up to 114 µM), inactives show top-dose activity change, negative = substrate turnover. actives 0.01% (n = 390,000). AID 588456; also: potency is read from the fitted curve at half-maximal effect; nearly all actives have a fitted effect of over 50% in size
#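 Rat TrxR1, dispensed at 90 nM, was prereduced with 400 uM NADPH (final) for 5 min at ~22 deg C, then incubated with compound 15 min before 400 uM selenite. A first-read NADPH fluorescence drop versus no-compound background flagged substrates.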
# RORg inh: blocks mouse ROR gamma transcriptional activity; Drosophila S2 Gal4-RORgamma UAS-luciferase reporter, 20 h; actives 5.4% (n = 310,000); P51450; Potency, µM (titrated, usually from 53.6 µM), without a hit: at the highest dose activity change, negative = inhibition, usual class: inhibitors; also: potency is read from the fitted curve at half-maximal effect; nearly all actives have a fitted effect of over 60% in size
#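 Drosophila S2 cells stably expressing Gal4-DBD/mouse RORγ fusion under metallothionein promoter plus UAS-luciferase; compound 1 h, then 700 uM CuSO4 induction for 20 h at ambient temperature; inhibition read as reduced luminescence.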
# Active calls of the source: *; ? = inconclusive; . = no result shown; [ ] = another dose, or the depositor's remark. Shown are actives, neighbours in structure and some others; about 5.9% of the full set was active somewhere. Unless noted, calls follow the shape of the dose curve; as a rule, active = well fitted curve in the direction sought with a large enough effect; inconclusive = small, poorly fitted or top-dose-only effect, or another doubt; inactive = no such curve, though single readings can be large; an effect the other way counts as inactive or inconclusive. % is scaled to controls: 0 for no effect and ±100 for the full control effect.
SMILES,Gal4-VP16 FLuc,FBPA coupling cs,GALK inhibitor,TrxR1 inh,TrxR1 substrate,RORg inh
COc1ccc(OC)c(CNS(=O)(=O)c2ccc3[nH]c4c(c3c2)CCCCC4)c1,.,.,.,20%,5%,.
CN(C)CCNC(=O)c1ccc(Cl)s1,-3%[0.365 µM],-3,-1%,3%,0%,-4%
N#CCCn1cc(C=C(C#N)C#N)c(-c2ccc(-c3ccccc3)cc2)n1,20µM*,-7,-2%,79µM*,16%,?
CC1CCN(c2ccc(-c3cccs3)nn2)CC1,2µM*,-1,.,6%[57.1 µM],3%[57.1 µM],2µM*
Nc1nonc1-n1nnc(C(=O)N/N=C/c2ccc(OCc3ccccc3)cc2)c1CNc1ccccc1,?,.,-6%,11%,-6%,11µM*
COC(=O)c1c(C)[nH]c(C(=O)C(C)OC(=O)C2CC2C)c1C (stereo not drawn),.,.,.,11%,1%,.
O=C(COC(=O)[C@@H]1CC(O)CN1S(=O)(=O)c1ccc2c(c1)OCCO2)Nc1cc(F)ccc1F (stereo partly drawn),.,.,.,15%,6%,.
CN1C(N)=NC(=O)/C1=C/c1ccc(F)cc1,-11%,0,-1%,12%,-8%,12%
Cc1cc(Cl)nc(-n2nc(C)cc2C)n1,13µM*,-1,1%,6%[57.1 µM],2%[57.1 µM],3.5µM*
Cc1ccc(NC(=O)CN2C(=O)CSc3ccc(S(=O)(=O)N4CCCC4)cc32)cc1F,.,.,.,12%,-7%,.
CCOc1ccccc1NC(=O)/C=C/C(N)=O,5.6µM*,1,-1%,25µM*,10%,4.5µM*
O=C(NCCCN1CCCC1=O)C1CCN(S(=O)(=O)c2ccc(F)cc2)CC1,.,.,.,5%,5%,.
CCOC(=O)N1CCN(Cc2ccc(O)c3ncccc23)CC1,5µM*,2,11%,13µM*,-1%[57.1 µM],2.5µM*
Cc1ccc(-c2cc(C(=O)N/N=C/c3ccc([N+](=O)[O-])o3)c3ccccc3n2)o1,?,.,7%,?,-10%,13µM*
CCC(=O)N1CCN=C1SCc1cc(C)ccc1C,12%,.,-3%,9%,2%,2%
COc1ccc(N/C=C2\CCOC2=O)cc1,-4%,-2,-5%,-18%[57.1 µM],-3%[57.1 µM],40%
CCc1ccc(OCc2ccc(C(=O)O)o2)cc1,?,15,0%,-26%,6%,7.1µM*
c1ccc(Oc2nc(-c3ccccn3)nc3ccccc23)cc1,3.2µM*,1,0%,-5%,-1%,0.63µM*
CN(Cc1ccc(Cl)cc1)C(=O)CCl,?,0,-2%,6.3µM*,3%,?
CN(NS(=O)(=O)c1ccc(F)cc1)c1ncc(C(F)(F)F)cc1Cl,6.3µM*,-4,0%,4%,-9%,3.2µM*
CCCC1C(c2ccco2)NC(c2ccco2)CC1(C)O (stereo not drawn),-3%,0,7%,?,11%,-18%
COc1ccc(Cl)cc1NC(=O)CN(C)CC(=O)Nc1cccc(S(=O)(=O)N2CCCC2)c1,.,.,.,5%[57.1 µM],-7%[57.1 µM],.
Clc1ccc2c(N/N=C/c3ccccc3Br)ccnc2c1,18µM*,0,0%,-3%,-4%,-110%
O=C(CSc1nnc(-c2cccnc2)n1Cc1ccco1)N1c2ccccc2Sc2ccccc21,?,2,-4%,-16%[57.1 µM],-1%[57.1 µM],13µM*
CCOC(=O)C1CCN(C(=O)C2CCN(S(=O)(=O)c3ccc4ccccc4c3)CC2)CC1,13%,2,-4%,7%,0%,?
SMILES,Gal4-VP16 FLuc,FBPA coupling cs,GALK inhibitor,TrxR1 inh,TrxR1 substrate,RORg inh
Cc1ccc(NC(=O)CCl)c(C)c1,-10%,-1,0%,-59%,3%[57.1 µM],-20%
COc1ccc(/C=C/c2nc3cc(-c4ccccc4)ccc3o2)cc1O,?,-2,1%,1%,17%,32µM*
CSc1nccc(N2CCN(c3ccc(F)cc3)CC2)n1,13µM*,-1,1%,-6%,-1%,?
C[C@@H]1NS(=O)(=O)[C@H]2C[C@@H]3C=C[C@]2(O3)[C@H]1OC(=O)Nc1ccc(C(F)(F)F)cc1[N+](=O)[O-],.,.,.,3%,-5%,.
Cc1noc(C)c1-c1ccc2ncnc(NCc3ccccc3F)c2c1,11µM*,-1,.,.,.,-9%
CCCNC(=S)Nc1cc2oc3ccccc3c2cc1OC,7.1µM*,.,-2%,-15%,-6%,4.5µM*
COc1ccc(-c2c(C#N)c(N)nc3c2c(=O)n(C)c(=O)n3C)cc1Cl,.,.,.,-5%,-11%,.
FC(F)Oc1ccccc1/C=N/Nc1nc2ccccc2o1,?,-1,-1%,17%,4%,?
Cc1ccc(S(=O)(=O)Nc2nc3ccccc3nc2NCC2CCCO2)c(C)c1 (stereo not drawn),4%,8,-2%,-26%,59%,30%
COc1cccc(CN(C)C(=S)Nc2cccc(C)c2)c1,?,1,2%,-1%[57.1 µM],9%[57.1 µM],11µM*
CC(=O)Nc1nc2ccccc2[nH]1,17%,3,-3%,15%,2%,-10%
Cc1noc(C)c1C(=O)N1CCC2(CC1)CCN(c1ncccn1)CC2,-7%,1,.,.,.,-13%
CCC(Sc1ncccc1C(=O)O)C(=O)N1CCCC1 (stereo not drawn),-18%,-8,0%,?,7%,-35%
Cc1onc(-c2c(F)cccc2Cl)c1C(=O)Nc1nccs1,?,-2,11%,3%,-2%,13µM*
CCc1ccc(NC(=O)CN(N=Nc2nonc2C)c2nonc2C)cc1,?,-1,3%,-1%[57.1 µM],6%,4µM*
COc1ccccc1CNC(=O)CSc1nn2c(=O)c(C(C)(C)C)nnc2s1,?,-2,0%,5%,-3%,10µM*
CCOc1ccc(N=C(C)C2=C(O)c3ccccc3C2=O)cc1,-19%,-1,-2%,?,-18%,-19%
CCCn1c(C2CCCN2c2nc(-c3cccc(Br)c3)cs2)nc2ccccc21 (stereo not drawn),?,-3,.,14%[57.1 µM],-1%[57.1 µM],2.5µM*
O=c1cc(C(Cl)(Cl)Cl)oc2c1ccc1ccccc12,5.6µM*,-3,-2%,159%[57.1 µM],5%[57.1 µM],1.4µM*
O=C(Nc1ccc(Oc2c(F)c(F)c(F)c(F)c2F)cc1)OC1CCN2Cc3ccccc3N=C12 (stereo not drawn),?,0,6%,17%,4%,0.71µM*
